Results published in the supplement of paper PMC11732987, “Enantioselective OTUD7B fragment discovery through chemoproteomics screening and high-throughput optimisation” (Communications Chemistry, 2025).

Tests used:
Assay in all cases: log2 ratio of Biotin-Ahx-Ub-VS probe labelling (fragment/DMSO); higher = less target engagement (more negative = stronger competition), active = hit call of the paper (q ≤ 0.05, log2 ratio ≤ -1)
Settings in all cases: compound concentration: 200 uM; treatment time: 3 h
[1] = molecular target: USP34 (UniProt Q70CQ2)
Method in brief: (§1)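 The table lists average log2 ratios of fragment over vehicle, from an unpaired t-test on global-median-normalised Spectronaut label-free quantities. Proteins with ≥2 unique peptides were used. Samples were HEK293T lysate (495 µg) treated in triplicate with fragment at 200 µM or vehicle for 3 h, then with Biotin-Ahx-Ub-VS (0.5 µM final) for 1 h, with labelled DUBs NeutrAvidin-enriched and run by diaPASEF LC-MS/MS.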

[2] = molecular target: T1, USP36 (UniProt Q9P275)
T1 sequence (whole entry): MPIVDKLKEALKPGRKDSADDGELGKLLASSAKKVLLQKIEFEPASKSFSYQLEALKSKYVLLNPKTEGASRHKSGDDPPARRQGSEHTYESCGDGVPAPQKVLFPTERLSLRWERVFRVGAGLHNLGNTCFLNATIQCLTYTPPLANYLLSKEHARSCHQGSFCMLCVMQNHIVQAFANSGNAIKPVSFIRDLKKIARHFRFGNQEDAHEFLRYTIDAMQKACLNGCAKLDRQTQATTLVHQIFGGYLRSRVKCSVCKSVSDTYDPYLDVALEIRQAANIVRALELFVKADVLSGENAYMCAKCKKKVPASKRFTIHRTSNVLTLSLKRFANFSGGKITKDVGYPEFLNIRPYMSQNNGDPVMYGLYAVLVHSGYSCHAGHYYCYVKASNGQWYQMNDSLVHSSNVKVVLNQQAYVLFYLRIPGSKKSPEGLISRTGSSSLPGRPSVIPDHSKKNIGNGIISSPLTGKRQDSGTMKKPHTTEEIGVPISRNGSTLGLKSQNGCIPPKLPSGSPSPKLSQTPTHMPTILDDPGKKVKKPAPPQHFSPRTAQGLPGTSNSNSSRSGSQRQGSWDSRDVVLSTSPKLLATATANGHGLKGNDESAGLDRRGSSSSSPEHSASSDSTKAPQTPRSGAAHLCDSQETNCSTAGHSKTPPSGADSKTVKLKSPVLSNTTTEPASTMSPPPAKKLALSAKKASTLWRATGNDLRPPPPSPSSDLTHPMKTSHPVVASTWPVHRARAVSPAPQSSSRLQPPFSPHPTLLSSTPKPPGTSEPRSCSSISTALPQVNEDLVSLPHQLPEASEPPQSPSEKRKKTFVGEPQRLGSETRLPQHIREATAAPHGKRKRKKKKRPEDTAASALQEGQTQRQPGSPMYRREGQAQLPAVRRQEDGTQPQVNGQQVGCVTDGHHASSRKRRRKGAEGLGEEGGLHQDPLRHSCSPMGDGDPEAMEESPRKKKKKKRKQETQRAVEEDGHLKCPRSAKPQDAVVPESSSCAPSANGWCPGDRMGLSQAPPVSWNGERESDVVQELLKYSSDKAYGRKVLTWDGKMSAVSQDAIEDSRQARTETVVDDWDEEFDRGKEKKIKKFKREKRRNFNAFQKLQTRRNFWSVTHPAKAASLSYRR
Method in brief: as §1

[3] = molecular target: T2, USP38 (UniProt Q8NB14)
T2 sequence (whole entry): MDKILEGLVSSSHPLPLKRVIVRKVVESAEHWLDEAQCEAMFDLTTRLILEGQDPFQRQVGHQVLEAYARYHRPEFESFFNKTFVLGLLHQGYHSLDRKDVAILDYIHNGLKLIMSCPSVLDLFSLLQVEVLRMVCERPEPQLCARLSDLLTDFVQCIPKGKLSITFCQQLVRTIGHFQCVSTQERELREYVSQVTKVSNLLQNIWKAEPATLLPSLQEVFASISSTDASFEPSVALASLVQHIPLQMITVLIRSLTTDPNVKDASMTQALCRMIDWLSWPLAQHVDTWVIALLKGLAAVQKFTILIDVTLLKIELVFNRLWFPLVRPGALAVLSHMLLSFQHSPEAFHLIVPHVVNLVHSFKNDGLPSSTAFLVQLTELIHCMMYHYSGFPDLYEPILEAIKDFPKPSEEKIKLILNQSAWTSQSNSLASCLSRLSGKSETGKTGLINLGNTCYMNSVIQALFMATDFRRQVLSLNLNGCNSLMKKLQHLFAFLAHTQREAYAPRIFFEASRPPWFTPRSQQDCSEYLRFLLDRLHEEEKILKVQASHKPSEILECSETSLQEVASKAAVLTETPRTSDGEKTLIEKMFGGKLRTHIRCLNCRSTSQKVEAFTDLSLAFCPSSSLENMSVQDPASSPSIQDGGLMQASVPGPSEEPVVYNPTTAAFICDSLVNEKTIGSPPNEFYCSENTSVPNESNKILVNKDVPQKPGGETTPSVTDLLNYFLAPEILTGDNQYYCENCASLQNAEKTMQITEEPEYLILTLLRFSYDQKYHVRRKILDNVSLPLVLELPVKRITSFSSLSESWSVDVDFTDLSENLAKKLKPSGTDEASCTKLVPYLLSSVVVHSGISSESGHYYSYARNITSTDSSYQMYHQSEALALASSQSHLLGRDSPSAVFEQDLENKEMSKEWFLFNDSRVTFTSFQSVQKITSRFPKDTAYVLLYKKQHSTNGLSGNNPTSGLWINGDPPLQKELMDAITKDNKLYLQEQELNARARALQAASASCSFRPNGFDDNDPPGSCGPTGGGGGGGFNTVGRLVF
Method in brief: as §1

[4] = molecular target: T3, USP39 (UniProt Q53GS9)
T3 sequence (whole entry): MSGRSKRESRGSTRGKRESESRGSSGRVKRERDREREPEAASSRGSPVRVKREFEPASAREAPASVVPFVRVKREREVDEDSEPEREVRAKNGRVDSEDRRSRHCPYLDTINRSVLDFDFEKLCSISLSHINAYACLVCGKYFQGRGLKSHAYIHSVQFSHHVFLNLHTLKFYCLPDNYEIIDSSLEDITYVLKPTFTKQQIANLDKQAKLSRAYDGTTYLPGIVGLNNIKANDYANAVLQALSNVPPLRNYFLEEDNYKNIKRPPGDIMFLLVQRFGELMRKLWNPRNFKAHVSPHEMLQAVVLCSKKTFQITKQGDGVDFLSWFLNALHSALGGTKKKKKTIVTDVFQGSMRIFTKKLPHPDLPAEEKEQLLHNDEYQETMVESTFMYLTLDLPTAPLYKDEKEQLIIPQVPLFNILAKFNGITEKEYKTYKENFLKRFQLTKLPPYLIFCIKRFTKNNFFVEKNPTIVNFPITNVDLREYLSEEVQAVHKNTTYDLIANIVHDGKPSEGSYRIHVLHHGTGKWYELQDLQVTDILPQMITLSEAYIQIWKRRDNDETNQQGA
Method in brief: as §1

[5] = molecular target: T4, USP4 (UniProt Q13107)
T4 sequence (whole entry): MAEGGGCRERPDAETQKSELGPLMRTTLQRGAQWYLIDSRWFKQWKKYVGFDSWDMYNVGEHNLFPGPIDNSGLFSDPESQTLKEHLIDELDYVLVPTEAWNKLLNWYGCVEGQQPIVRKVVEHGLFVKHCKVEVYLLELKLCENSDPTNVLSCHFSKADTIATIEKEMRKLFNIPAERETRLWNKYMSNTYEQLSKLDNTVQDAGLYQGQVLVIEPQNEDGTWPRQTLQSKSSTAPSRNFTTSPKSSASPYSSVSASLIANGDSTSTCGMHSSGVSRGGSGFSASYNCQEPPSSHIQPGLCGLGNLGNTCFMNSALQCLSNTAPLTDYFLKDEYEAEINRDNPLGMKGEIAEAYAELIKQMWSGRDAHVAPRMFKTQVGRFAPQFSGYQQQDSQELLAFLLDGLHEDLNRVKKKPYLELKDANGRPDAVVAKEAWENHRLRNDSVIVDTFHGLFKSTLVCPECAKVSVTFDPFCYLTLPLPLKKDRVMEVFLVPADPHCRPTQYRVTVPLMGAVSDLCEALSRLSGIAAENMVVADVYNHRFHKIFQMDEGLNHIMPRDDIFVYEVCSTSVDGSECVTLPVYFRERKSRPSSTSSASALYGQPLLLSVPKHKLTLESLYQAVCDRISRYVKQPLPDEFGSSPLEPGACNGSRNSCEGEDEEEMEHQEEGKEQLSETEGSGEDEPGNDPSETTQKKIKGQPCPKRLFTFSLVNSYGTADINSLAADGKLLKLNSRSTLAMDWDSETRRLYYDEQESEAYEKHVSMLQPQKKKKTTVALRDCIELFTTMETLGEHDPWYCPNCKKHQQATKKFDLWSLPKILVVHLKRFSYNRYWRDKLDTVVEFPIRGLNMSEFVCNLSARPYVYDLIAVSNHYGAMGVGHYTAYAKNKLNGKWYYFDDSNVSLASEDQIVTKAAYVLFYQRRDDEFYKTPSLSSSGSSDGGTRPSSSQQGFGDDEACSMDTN
Method in brief: as §1

Measured: log2 ratio of Biotin-Ahx-Ub-VS probe labelling

Chain of USP34 (Q70CQ2 whole entry, the tested form may be a part): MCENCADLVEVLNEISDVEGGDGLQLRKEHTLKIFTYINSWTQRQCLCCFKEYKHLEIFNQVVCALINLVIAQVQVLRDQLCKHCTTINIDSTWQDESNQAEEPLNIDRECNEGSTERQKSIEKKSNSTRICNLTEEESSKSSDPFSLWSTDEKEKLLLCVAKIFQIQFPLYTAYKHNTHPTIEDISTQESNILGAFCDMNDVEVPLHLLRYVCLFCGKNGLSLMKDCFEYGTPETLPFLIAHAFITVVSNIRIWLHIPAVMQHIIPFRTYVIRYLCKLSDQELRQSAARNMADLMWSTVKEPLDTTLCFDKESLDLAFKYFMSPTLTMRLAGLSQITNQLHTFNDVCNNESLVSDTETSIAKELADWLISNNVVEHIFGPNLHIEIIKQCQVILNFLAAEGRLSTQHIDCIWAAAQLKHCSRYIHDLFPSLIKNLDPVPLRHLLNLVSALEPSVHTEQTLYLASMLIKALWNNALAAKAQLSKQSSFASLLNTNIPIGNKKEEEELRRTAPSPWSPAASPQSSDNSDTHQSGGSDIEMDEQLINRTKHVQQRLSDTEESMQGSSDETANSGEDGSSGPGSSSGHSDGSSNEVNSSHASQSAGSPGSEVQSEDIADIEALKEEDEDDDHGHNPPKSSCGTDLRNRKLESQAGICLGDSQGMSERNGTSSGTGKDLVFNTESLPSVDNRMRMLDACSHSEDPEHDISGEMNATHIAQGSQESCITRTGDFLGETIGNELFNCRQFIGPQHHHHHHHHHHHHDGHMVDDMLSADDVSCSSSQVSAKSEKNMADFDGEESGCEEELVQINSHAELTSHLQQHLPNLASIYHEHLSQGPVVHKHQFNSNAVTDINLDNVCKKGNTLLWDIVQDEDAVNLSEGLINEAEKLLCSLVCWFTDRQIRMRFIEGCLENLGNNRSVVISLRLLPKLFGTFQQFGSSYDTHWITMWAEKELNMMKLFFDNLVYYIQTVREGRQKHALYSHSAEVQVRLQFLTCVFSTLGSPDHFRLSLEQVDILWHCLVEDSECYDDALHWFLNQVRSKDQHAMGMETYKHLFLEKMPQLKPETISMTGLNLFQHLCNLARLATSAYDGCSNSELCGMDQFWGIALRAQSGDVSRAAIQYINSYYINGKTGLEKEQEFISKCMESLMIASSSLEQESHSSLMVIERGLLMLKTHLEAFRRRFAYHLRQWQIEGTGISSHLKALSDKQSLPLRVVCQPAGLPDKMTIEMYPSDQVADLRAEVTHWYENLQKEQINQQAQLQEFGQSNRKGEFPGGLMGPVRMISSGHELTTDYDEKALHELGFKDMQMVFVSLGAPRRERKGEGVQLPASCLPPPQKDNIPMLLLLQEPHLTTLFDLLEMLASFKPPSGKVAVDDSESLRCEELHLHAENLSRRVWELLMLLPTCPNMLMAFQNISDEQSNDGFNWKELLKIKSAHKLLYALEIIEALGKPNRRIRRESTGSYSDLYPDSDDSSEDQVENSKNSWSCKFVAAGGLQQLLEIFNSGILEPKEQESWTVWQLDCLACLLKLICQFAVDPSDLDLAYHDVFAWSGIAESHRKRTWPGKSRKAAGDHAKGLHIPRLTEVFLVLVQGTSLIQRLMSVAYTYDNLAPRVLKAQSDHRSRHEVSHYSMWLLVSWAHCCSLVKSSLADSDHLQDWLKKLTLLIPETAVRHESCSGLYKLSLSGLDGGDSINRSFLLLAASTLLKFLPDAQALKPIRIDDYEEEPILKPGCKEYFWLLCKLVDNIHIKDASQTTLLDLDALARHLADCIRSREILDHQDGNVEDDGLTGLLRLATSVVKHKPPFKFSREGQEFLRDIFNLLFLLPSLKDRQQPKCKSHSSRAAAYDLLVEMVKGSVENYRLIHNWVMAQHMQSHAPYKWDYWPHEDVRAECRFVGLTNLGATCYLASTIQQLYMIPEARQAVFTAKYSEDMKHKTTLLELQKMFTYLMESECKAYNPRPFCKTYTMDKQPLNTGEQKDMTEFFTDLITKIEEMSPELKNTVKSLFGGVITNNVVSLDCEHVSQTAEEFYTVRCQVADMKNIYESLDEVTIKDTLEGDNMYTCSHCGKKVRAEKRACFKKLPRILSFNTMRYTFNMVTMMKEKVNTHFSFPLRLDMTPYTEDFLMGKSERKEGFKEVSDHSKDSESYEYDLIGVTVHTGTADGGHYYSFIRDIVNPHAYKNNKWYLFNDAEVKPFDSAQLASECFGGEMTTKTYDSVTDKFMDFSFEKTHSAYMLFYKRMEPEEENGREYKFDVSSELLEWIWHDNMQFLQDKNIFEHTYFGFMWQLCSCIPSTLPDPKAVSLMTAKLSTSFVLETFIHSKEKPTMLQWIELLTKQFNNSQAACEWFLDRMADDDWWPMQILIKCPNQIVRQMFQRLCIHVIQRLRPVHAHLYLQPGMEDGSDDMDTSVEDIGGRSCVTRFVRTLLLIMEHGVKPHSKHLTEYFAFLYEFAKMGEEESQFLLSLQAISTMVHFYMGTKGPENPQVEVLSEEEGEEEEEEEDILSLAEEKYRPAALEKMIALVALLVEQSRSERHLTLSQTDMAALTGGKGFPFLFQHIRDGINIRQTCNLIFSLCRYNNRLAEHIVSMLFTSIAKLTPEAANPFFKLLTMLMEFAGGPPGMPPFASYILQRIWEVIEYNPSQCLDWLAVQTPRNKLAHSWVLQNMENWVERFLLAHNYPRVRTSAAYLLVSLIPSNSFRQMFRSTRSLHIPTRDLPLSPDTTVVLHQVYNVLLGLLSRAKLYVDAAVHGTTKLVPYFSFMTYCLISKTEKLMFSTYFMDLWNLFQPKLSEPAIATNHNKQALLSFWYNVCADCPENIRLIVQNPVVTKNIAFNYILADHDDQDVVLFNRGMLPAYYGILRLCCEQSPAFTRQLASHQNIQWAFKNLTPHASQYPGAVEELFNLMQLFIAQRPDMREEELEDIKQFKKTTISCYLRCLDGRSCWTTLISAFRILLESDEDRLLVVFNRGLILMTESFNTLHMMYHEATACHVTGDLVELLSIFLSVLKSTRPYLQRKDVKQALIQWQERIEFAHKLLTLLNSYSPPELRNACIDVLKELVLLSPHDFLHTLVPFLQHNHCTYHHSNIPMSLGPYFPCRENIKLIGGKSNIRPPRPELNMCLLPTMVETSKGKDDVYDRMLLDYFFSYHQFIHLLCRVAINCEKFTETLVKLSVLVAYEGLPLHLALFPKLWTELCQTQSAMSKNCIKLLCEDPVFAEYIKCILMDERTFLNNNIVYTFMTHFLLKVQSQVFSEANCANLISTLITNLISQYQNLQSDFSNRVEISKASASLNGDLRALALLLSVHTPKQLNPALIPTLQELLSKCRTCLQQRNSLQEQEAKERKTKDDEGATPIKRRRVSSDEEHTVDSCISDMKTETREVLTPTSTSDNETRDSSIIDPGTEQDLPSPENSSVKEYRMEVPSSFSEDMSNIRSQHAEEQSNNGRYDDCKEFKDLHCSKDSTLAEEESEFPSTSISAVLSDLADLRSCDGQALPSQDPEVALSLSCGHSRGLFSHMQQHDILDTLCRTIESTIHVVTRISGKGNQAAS

CC(NC(=O)CCl)c1noc(Cc2ccccc2)n1 (stereo not given)
inactive: [1] -0.0517 | [2] -0.338 | [3] -0.21 | [4] -0.245 | [5] -0.142
